Over roughly 18,000 sequences, “log2 normalized intensity” has its median near 0.36; the highest 2% begin near 7.3. Shown is part of a subset that was picked to be rich in the highest values.

In this assay the target is T1, HNF4alpha8 (COS-7 nuclear extract) (Homo sapiens, UniProt P41235-5 1-452).
T1 sequence: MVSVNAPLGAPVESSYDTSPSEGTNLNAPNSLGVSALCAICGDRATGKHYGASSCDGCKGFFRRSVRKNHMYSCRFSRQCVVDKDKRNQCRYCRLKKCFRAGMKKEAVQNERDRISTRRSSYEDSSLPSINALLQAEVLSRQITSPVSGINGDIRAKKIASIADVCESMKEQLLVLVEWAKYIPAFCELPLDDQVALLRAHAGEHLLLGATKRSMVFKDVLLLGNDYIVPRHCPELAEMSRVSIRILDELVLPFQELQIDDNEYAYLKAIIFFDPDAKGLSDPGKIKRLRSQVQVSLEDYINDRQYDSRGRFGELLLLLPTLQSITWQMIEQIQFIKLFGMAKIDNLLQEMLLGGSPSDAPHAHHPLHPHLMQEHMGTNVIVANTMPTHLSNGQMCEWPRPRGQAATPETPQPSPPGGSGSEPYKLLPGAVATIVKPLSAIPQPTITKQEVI
As to the kind of experiment: protein-binding microarray; COS-7 nuclear extract on double-stranded Agilent 4x180k PBM; binding buffer, salt, pH and temperature not given in the material; high values mean tight binding. The settings on record: chain copies: 2; label: 3' end of strand 1 on the slide; dsDNA, one strand shown. In a few lines:
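Double-stranded oligonucleotides of ~60 nt, representing ~44,000 test sequences in quadruplicate, made up a custom Agilent SurePrint G3 4x180k array. Nuclear extracts from COS-7 cells transiently transfected by CaPO4 with a human HNF4α isoform expression vector were applied, and bound HNF4α was imaged at 2-µm resolution on an Agilent G2565CA scanner. Binding signal refers to the background-corrected, normalized gProcessedSignal output of Agilent software.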
Regarding “CAGCATCTTCACCGTAAAGCCACCCCTTTCGCCTAGGGAGATTAGAGTATCGGTCGA”, the binding signal is 2.59 log2 normalized intensity.

Regarding “CAATCCCATGACCTTTGTACTAATGATTTGGCCTAGGGAGATTAGAGTATCGGTCGA”, the binding signal stood at 6.73 log2 normalized intensity.

With “GACCATCACCACTTCAAGCTTGGTATGCTTGCCTAGGGAGATTAGAGTATCGGTCGA”, the binding signal came out at -0.696 log2 normalized intensity.

With “AGTGGTTTCAAGGTGACCCCACGGAGCTGCGCCTAGGGAGATTAGAGTATCGGTCGA”, the binding signal was found to be 3 log2 normalized intensity.

As to “TGAACTTTGAACACCTCTTCTTTCTTCTCTGCCTAGGGAGATTAGAGTATCGGTCGA”, the binding signal was found to be 4.71 log2 normalized intensity.

Turning to “AGGTGCAAAGTACATATTTACTTACCTTTTGCCTAGGGAGATTAGAGTATCGGTCGA”, the binding signal is 3.68 log2 normalized intensity.

On to “TGTCTTCTGACCTTTGGCAATATCTCCCAGGCCTAGGGAGATTAGAGTATCGGTCGA”, for which the binding signal amounted to 3.96 log2 normalized intensity.

For the sequence “ATAGCGCCCACACTGCCCATCCCCACTGAAGCCTAGGGAGATTAGAGTATCGGTCGA”, the binding signal was 3.12 log2 normalized intensity.

Take “AGCCTCTATGTCAGGCCATTTCACCTTTGCGCCTAGGGAGATTAGAGTATCGGTCGA”: the binding signal amounted to 4.57 log2 normalized intensity.

“CAGCCTTTGGACTTTGAACTGCAACATCAGGCCTAGGGAGATTAGAGTATCGGTCGA”: the binding signal is 8.89 log2 normalized intensity.

With “GTGAGTGTGTTGGCAAGAGATCTGCAGGGTGCCTAGGGAGATTAGAGTATCGGTCGA”, the binding signal is 1.02 log2 normalized intensity.

In the case of “TCTCGGTCAAACCTTTGACCCTTTATAATCGCCTAGGGAGATTAGAGTATCGGTCGA”, the binding signal was 6.91 log2 normalized intensity.

Turning to “AGATACTGAATCTCCCAGTGCTTTGATCTTGCCTAGGGAGATTAGAGTATCGGTCGA”, the binding signal is 1.39 log2 normalized intensity.

As to “AAGTCCAAAGTTCTTGGCCAGGCATGGAGAGCCTAGGGAGATTAGAGTATCGGTCGA”, the binding signal came to 2.75 log2 normalized intensity.

For the sequence “GGCAAGATTTTGTCCTGAGTTATTGGAAGAGCCTAGGGAGATTAGAGTATCGGTCGA”, the binding signal is 0.282 log2 normalized intensity.

As to “GAGGTTCCTGGAACTCTGACCTTTGCCCCCGCCTAGGGAGATTAGAGTATCGGTCGA”, the binding signal worked out at 10.3 log2 normalized intensity.

With “GCCAGCCAGGGCCACCCATCAGTGGACTTTGCCTAGGGAGATTAGAGTATCGGTCGA”, the binding signal came to 7.34 log2 normalized intensity.

Take “CTAGTTCATTAAACATGTTTACTCTGGTCCGCCTAGGGAGATTAGAGTATCGGTCGA”: the binding signal came out at 1.59 log2 normalized intensity.

On to “AAAGGCCTTTGAAGCTTGAAGGAGTATATGGCCTAGGGAGATTAGAGTATCGGTCGA”, for which the binding signal was found to be 0.256 log2 normalized intensity.

On to “ACCTTTGCCCTTGACTTTTTGTGGGGGCAGGCCTAGGGAGATTAGAGTATCGGTCGA”, for which the binding signal is 3.39 log2 normalized intensity.

Consider “TGCAGCCCTGCCACTCTTTTTTAGACTTTGGCCTAGGGAGATTAGAGTATCGGTCGA”, for which the binding signal amounted to 4.39 log2 normalized intensity.

For “CATTCACATGACCTTTGTCCGTTCCTGCCTGCCTAGGGAGATTAGAGTATCGGTCGA”, the binding signal worked out at 6.63 log2 normalized intensity.

In the case of “AAGATCATTCCAGGAATGTTCAAGAAGTTCGCCTAGGGAGATTAGAGTATCGGTCGA”, the binding signal was 0.0918 log2 normalized intensity.

In the case of “AAATCCCCGCCTTTGACACAGGCGACCTTCGCCTAGGGAGATTAGAGTATCGGTCGA”, the binding signal was found to be 4.58 log2 normalized intensity.

As to “ATAATTCAGTTTCATTGCACTTTGCCCTCTGCCTAGGGAGATTAGAGTATCGGTCGA”, the binding signal was determined as 9.39 log2 normalized intensity.

For the sequence “ACTGAATGTGACCTTTTGGACCACAGAGTGGCCTAGGGAGATTAGAGTATCGGTCGA”, the binding signal amounted to 5.97 log2 normalized intensity.

On to “CTCAACCTCCCCCTGGGGACAGGTGTTAATGCCTAGGGAGATTAGAGTATCGGTCGA”, for which the binding signal was found to be 2.27 log2 normalized intensity.

Take “TAAGATTCTGGTCAAAGGTCAATGAAGCTCGCCTAGGGAGATTAGAGTATCGGTCGA”: the binding signal is 6.64 log2 normalized intensity.

As for “AGCTGACCCCAAAACCCCCAAAGGTGAGTAGCCTAGGGAGATTAGAGTATCGGTCGA”, the binding signal was found to be 4.29 log2 normalized intensity.

On to “AAATGTAATCAGCAAGTTTTATATGAAAACGCCTAGGGAGATTAGAGTATCGGTCGA”, for which the binding signal was 0.415 log2 normalized intensity.

For “AGGGATTCCTGAAGATCGCAGACTTTGGACGCCTAGGGAGATTAGAGTATCGGTCGA”, the binding signal turned out to be 6.44 log2 normalized intensity.

For the sequence “CCTCCAGCTCTTTTGAACCCAAGGCCAAACGCCTAGGGAGATTAGAGTATCGGTCGA”, the binding signal amounted to 2.07 log2 normalized intensity.

“CTGAGGTTAAAGTCCACATTCTTTAGCATAGCCTAGGGAGATTAGAGTATCGGTCGA”: the binding signal stood at 6.12 log2 normalized intensity.

As to “TGGACTTTGCACTAAAAGCCATGAGAAGGTGCCTAGGGAGATTAGAGTATCGGTCGA”, the binding signal came to 5.41 log2 normalized intensity.

Turning to “GATATTTAACCTTTGATCTGTAAGCTCTCTGCCTAGGGAGATTAGAGTATCGGTCGA”, the binding signal is 5.39 log2 normalized intensity.

As to “ACATCAGAAGTTGGACTTTGTACATTCCAAGCCTAGGGAGATTAGAGTATCGGTCGA”, the binding signal came out at 8.13 log2 normalized intensity.

Regarding “TCCAGAATTGTGTGGTTATCTGTTGGGGAAGCCTAGGGAGATTAGAGTATCGGTCGA”, the binding signal is 2.14 log2 normalized intensity.

For the sequence “AATACTCCAGTCATTGTACAAACACATACCGCCTAGGGAGATTAGAGTATCGGTCGA”, the binding signal came to -0.533 log2 normalized intensity.

On to “TAGTTAGAGTCACTGATAAGTCTGCTTGCCGCCTAGGGAGATTAGAGTATCGGTCGA”, for which the binding signal came out at -0.858 log2 normalized intensity.

Turning to “AGGTGTAACCTGCTCTCTCATGCCCTTTGCGCCTAGGGAGATTAGAGTATCGGTCGA”, the binding signal is 4.81 log2 normalized intensity.

For “ACCCCTCCACTGGACAGCAGCTACATAAGGGCCTAGGGAGATTAGAGTATCGGTCGA”, the binding signal came out at 1.83 log2 normalized intensity.

With “GTCAAACAAAAGAAAATGTGCCCTTTGGACGCCTAGGGAGATTAGAGTATCGGTCGA”, the binding signal is 7.26 log2 normalized intensity.

On to “AAGGTCACTAATTGGAAGCTCTTTCCCTCCGCCTAGGGAGATTAGAGTATCGGTCGA”, for which the binding signal was determined as 0.732 log2 normalized intensity.

With “TCTCTGGCTTGATCCCTGAACTTTGCTCCCGCCTAGGGAGATTAGAGTATCGGTCGA”, the binding signal was found to be 8.76 log2 normalized intensity.

Regarding “TTAGGGAGGGGCCAGGACAAAGGTCCTGTGGCCTAGGGAGATTAGAGTATCGGTCGA”, the binding signal worked out at 2.51 log2 normalized intensity.

With “CAAAATATCTCACTCCCACACTGGTAACCTGCCTAGGGAGATTAGAGTATCGGTCGA”, the binding signal was 0.32 log2 normalized intensity.

Turning to “CGTGGGCATGCCTCCCAGAGCATTGTTTATGCCTAGGGAGATTAGAGTATCGGTCGA”, the binding signal stood at -0.764 log2 normalized intensity.

As to “AAATGAAGTGGTATCCTGCAGTCAGTCTGAGCCTAGGGAGATTAGAGTATCGGTCGA”, the binding signal worked out at -0.508 log2 normalized intensity.

Turning to “ATGGTGTTTGCTTTGTGAAGGCTTATCTGCGCCTAGGGAGATTAGAGTATCGGTCGA”, the binding signal is 0.591 log2 normalized intensity.

For the sequence “CTTTCATCTTTGCGGTGAGCATTTGTTTAGGCCTAGGGAGATTAGAGTATCGGTCGA”, the binding signal was 0.99 log2 normalized intensity.

Consider “AGATCTGGATATGCCTGGGGTTCCAGTTACGCCTAGGGAGATTAGAGTATCGGTCGA”, for which the binding signal is 0.546 log2 normalized intensity.

As to “CTCCTGACCTTTGGACTTGATAGAGTTTAAGCCTAGGGAGATTAGAGTATCGGTCGA”, the binding signal is 8.25 log2 normalized intensity.

As for “TGTTTGTTTTGAGATAGGGTCTTGCTTTGTGCCTAGGGAGATTAGAGTATCGGTCGA”, the binding signal turned out to be 1.3 log2 normalized intensity.

With “CTTCTCCGCGGCGGGCCCTCGACCTTTGCCGCCTAGGGAGATTAGAGTATCGGTCGA”, the binding signal was found to be 5.8 log2 normalized intensity.

The record behind these values is paper PMC10726135, “HNF4α isoforms regulate the circadian balance between carbohydrate and lipid metabolism in the liver”.
